Reference: PubChem BioAssay (NCATS)
Inconclusive results are not listed. Values without a mark were called inactive. The source made the active and inactive calls. Calls come from the whole dose curve; as a rule, active = well fitted cell-killing curve with a large enough effect; inconclusive = small, poorly fitted or top-dose-only effect; inactive = no such curve, though single readings can be large or run the other way.

experiment: qHTS of pediatric cancer cell lines to identify multiple opportunities for drug repurposing: Primary screen for NB1643 cells (AID 1347099); conditions: NB1643 neuroblastoma viability, CellTiter-Glo luminescence, 48 h; series mostly up to 46 µM; activity change, negative = cytotoxic: at the top concentration; note: nearly all actives have a fitted effect of over 50% in size
Text: Drug repurposing or repositioning has been offered as a strategy for drug development in oncology programs. This approach has special potential for childhood cancers and other rare or orphan diseases, where the expected return on new drug development has been a disincentive to pharmaceuticals. […] In this project we exploit the poly-pharmacology of drugs to discover new indications via phenotypic screening of a panel of 19 well-characterized cell lines derived from solid tumors seen in children and adolescents. The goal is to identify approved drugs with previously unrecognized anticancer properties that has the potential to reveal new mechanisms and biological processes involved in carcinogenesis or drug resistance. We employed a titration-based paradigm (quantitative high-throughput screening or qHTS), where all compounds were tested at multiple concentrations for their effect on cell viability. Concentration-response curves (CRCs) were derived directly from the primary screen, and both potency and efficacy values were used to identify compounds with robust bioactivity profiles. We screened the NIH Chemical Genomics Center (NCGC) Pharmaceutical Collection (NPC) and Mechanism Interrogation Plate (MIPE) small molecule collections of approved and investigational compounds against these cell lines; and measured metabolically active cells after 48 hours of compound treatment as a proxy for cell viability. […] Assay Submitter: Nathalia J. Martinez, National Center for Advancing Translational Sciences, National Institutes of Health, Rockville, MD, USA; email: natalia.martinez@nih.gov Shen, M et al. Quantitative high-throughput phenotypic screening of pediatric cancer cell lines identifies multiple opportunities for drug repurposing. Oncotarget 2017 Dec 19;9(4):4758-4772. PMID 29435139.
The cells were obtained from University of North Carolina (UNC), Pediatric Preclinical Testing Program (PPT), and Coriell Institute (CI). qHTS cell viability assay: Cells were assayed in growth media at a density of 500-1,000 cells/well. Five microliters of cells were dispensed into 1,536-well, white, solid-bottom, TC-treated plates (Greiner Bio One) using a multidrop dispenser and incubated at 37 degrees C, 5% CO2, under a humidified atmosphere for 5 hours. Twenty-three nanoliters of compounds and controls (neutral control DMSO or positive control bortezomib at final concentration of 2.3 µM) were subsequently transferred by Kalypsys pintool. For primary screens, the MIPE collection was tested at 11-point dilutions (final concentrations range from 0.78 nM to 46 µM) and the NPC collection at 8-point dilutions (final concentrations range from 0.59 nM to 46 µM). Compounds tested in follow-up screens were assayed at 11-point dilutions. Cells were incubated for 48 hours, followed by addition of 3 µL of CellTiter-Glo (Promega). After a 15 min incubation at room temperature, samples were analyzed for luminescence intensity using a ViewLux High-throughput CCD imager equipped with clear filters.
Potency is the fitted concentration of half-maximal effect.

Row | Structure (SMILES) | Potency | activity change, negative = cytotoxic
1 | CC[N+](CC)(CC)CCOc1ccc(/C=C/c2ccccc2)cc1 | 13.3 µM (active) | 
2 | CC(CN1c2ccccc2Sc2ccccc21)N(C)C (stereo not given) |  | -4.91%
3 | O=S(=O)(O)NC1CCCCC1 |  | 8%
4 | CSc1ccc2c(c1)C(N1CCN(C)CC1)Cc1ccccc1S2 (stereo not given) |  | -11.8%
5 | CNCC(O)c1ccc(O)c(O)c1 (stereo not given) |  | -5.18%
6 | Cc1cc(CC(=O)O)n(C)c1C(=O)c1ccc(Cl)cc1 |  | 25.9%
7 | CCn1cc(C(=O)O)c(=O)c2cnc(N3CCNCC3)nc21 |  | 4.21%
8 | CCCCC/C(C=O)=C\c1ccccc1 |  | 18.2%
9 | Cc1ncc(COP(=O)(O)O)c(C=O)c1O |  | 3.38%
10 | O=Cc1ccccc1C=O |  | 0%
11 | OCc1cc(C(O)CNCCCCCCOCCCCc2ccccc2)ccc1O (stereo not given) |  | 20.2%
12 | CCN(CC)CCNC(C(=O)OCCC(C)C)c1ccccc1 (stereo not given) |  | 0%
13 | Cc1ccc(C(C)C)cc2c(C)ccc1-2 |  | 9.78%
14 | CN(N=O)C(=O)N[C@@H]1[C@@H](O)[C@H](O)[C@@H](CO)O[C@@H]1O |  | 10.6%
15 | Nc1ccc(S(=O)(=O)NC(=O)c2ccccc2)cc1 |  | -7.31%
16 | CCCCOC(=O)c1ccc(O)cc1 |  | -4.5%
17 | COC(=O)[C@H]1[C@H]2C[C@@H]3c4[nH]c5cc(OC)ccc5c4CCN3C[C@H]2C[C@@H](OC(=O)COc2ccc(OC)cc2)[C@@H]1OC |  | -0.668%
18 | OC[C@H]1O[C@@H](O[C@@H]2[C@@H](CO)O[C@](O)(CO)[C@H]2O)[C@H](O)[C@@H](O)[C@H]1O |  | 1.19%
19 | CCOC(CN1CCN(CC(C)C(=O)c2ccccc2)CC1)c1ccccc1 (stereo not given) |  | 0% [at 16.1 µM]
20 | COCCOC(=O)C1=C(C)NC(C)=C(C(=O)OC/C=C/c2ccccc2)C1c1cccc([N+](=O)[O-])c1 (stereo not given) |  | -15.4%

Row | Structure (SMILES) | Potency | activity change, negative = cytotoxic
21 | NC(N)=NCCC[C@H](N)C(=O)O |  | 7.96% [at 4.84 µM]
22 | COc1ccc(S(=O)(=O)Nc2nnc(CC(C)C)s2)cc1 |  | -7.46%
23 | c1ccc2c(CC3=NCCN3)cccc2c1 |  | -1.15%
24 | CC(=O)Nc1ccc(/C=N/NC(N)=S)cc1 |  | 3.85%
25 | CO/N=C(\C(=O)N[C@@H]1C(=O)N2C(C(=O)O)=C(CSc3nc(=O)c(O)nn3C)CS[C@H]12)c1csc(N)n1 |  | 10.4%
26 | COc1ccc(Cl)cc1C(=O)NCCc1ccc(S(=O)(=O)NC(=O)NC2CCCCC2)cc1 |  | -25.8%
27 | CCN(CC)CCSC(=O)C(c1ccccc1)c1ccccc1 | 23.7 µM (active) | 
28 | CC(CN(C)C)CN1c2ccccc2CCc2ccccc21 (stereo not given) |  | 0%
29 | CCCOC(=O)c1ccccc1 |  | 13.2%
30 | COc1cc2[nH]c(=O)[nH]c(=O)c2cc1OC |  | 4.31%
31 | CN(C)CC[C@@H](c1ccc(Cl)cc1)c1ccccn1 |  | 6.53%
32 | NC1CCN(c2cccc(Cl)n2)CC1 |  | 1.68%
33 | C[C@]12CC[C@@H]3c4ccc(O)cc4CC[C@H]3[C@@H]1CC[C@@H]2OC(=O)CCC1CCCC1 |  | -19.8%
34 | CC(=O)Oc1c(C)c(C)c2c(c1C)CC[C@@](C)(CCC[C@H](C)CCC[C@H](C)CCCC(C)C)O2 |  | 0.405%
35 | CC12CCC(CC1)C(C)(C)O2 |  | 15.6%
36 | Cn1cc[nH]c1=S |  | 4.58%
37 | CN1[C@@H]2CC(OC(=O)[C@H](CO)c3ccccc3)C[C@H]1[C@@H]1O[C@@H]12 (stereo not given in full) |  | -13.5%
38 | CN(C)CCCO[C@@H]1[C@H]2OC(C)(C)O[C@H]2O[C@@H]1C(O)CO (stereo not given in full) |  | 19.3%
39 | COc1ccc2cc1Oc1ccc(cc1)C[C@H]1c3c(cc4c(c3Oc3cc5c(cc3OC)CCN(C)[C@@H]5C2)OCO4)CCN1C |  | -7.56%
40 | Oc1cn2c(n1)Nc1ccc(Cl)c(Cl)c1C2 |  | 7.73% [at 16.1 µM]
